38 compounds from PubChem BioAssay (NCATS) can be followed below.

The structures appear in SMILES notation. Inconclusive results are not listed. Entries that show only a call come without a potency. Calls of active or inactive are those of the source. Unless noted, calls come from the whole dose curve; as a rule, active = well fitted curve in the direction sought with a large enough effect; inconclusive = small, poorly fitted or top-dose-only effect, or another doubt; inactive = no such curve, though single readings can be large; an effect the other way counts as inactive or inconclusive.

Chain of Phenylethanolamine N-methyltransferase (Homo sapiens) (P11086 whole entry, looked up): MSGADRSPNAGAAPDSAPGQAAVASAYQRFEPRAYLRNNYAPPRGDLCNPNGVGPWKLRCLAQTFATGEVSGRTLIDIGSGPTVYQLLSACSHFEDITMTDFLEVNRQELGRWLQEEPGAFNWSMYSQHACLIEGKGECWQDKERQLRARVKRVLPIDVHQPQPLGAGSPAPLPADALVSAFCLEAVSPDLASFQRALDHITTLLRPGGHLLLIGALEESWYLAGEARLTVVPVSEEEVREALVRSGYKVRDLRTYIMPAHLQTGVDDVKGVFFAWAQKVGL
Chain of Glutathione peroxidase 1 (Homo sapiens) (P07203 whole entry, looked up): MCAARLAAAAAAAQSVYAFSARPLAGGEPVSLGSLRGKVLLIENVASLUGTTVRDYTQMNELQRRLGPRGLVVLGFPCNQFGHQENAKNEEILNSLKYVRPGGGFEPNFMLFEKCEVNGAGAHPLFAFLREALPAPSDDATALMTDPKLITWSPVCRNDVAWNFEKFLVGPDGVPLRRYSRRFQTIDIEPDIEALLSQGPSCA
Chain of Metallo-beta-lactamase type 2 (Klebsiella pneumoniae) (C7C422 whole entry, looked up): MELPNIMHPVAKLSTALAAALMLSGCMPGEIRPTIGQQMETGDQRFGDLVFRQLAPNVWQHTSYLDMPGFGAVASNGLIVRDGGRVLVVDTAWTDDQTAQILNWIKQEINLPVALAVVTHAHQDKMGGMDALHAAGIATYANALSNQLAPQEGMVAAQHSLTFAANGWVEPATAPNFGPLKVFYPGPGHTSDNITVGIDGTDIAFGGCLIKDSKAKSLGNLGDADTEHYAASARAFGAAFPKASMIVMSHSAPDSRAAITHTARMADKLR

The first test deals with Catechol O-methyltransferase (Homo sapiens) (UniProt P21964). The experiment in a line: Confirmatory Screen for Target Class Profiling of Small Molecule Inhibitors of Methyltransferases (AID 1745852; calls by dose curve). Particulars: MTase-Glo luminescence, SAH detection, recombinant enzyme; measured here: COMT max response; stronger effect = lower value.
Chain of Catechol O-methyltransferase (Homo sapiens) (P21964 whole entry, looked up): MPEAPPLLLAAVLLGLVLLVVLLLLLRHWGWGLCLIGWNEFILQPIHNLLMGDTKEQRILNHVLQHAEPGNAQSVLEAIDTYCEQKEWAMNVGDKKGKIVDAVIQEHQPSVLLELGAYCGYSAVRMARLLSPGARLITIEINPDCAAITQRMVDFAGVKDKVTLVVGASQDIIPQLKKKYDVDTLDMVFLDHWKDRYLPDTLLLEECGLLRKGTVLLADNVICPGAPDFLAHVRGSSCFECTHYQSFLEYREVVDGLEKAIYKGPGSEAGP
As to `COc1cc(C(=O)O[C@H]2[C@@H]3C=CO[C@@H](O[C@@H]4O[C@H](CO)[C@@H](O)[C@H](O)[C@H]4O)[C@@H]3[C@@]3(CO)O[C@@H]23)ccc1O`, the activity is -83.5%.
Consider `CN1CCC[C@@H]1Cc1c[nH]c2ccc(Nc3ncccc3[N+](=O)[O-])cc12`, for which the activity amounted to 3.7%.
Still for that read-out and setting: the figure for `N#C/C(=C/c1ccc(O)c(O)c1)C(N)=S` is 52.2%.

The target in the next test is Guanidinoacetate N-methyltransferase (Homo sapiens) (UniProt Q14353). The test is described as above. Particulars: MTase-Glo luminescence, SAH detection, recombinant enzyme; activity change, negative = inhibition: at 57.3 µM (top of the series) unless noted.
As for `COc1cc(C(=O)O[C@H]2[C@@H]3C=CO[C@@H](O[C@@H]4O[C@H](CO)[C@@H](O)[C@H](O)[C@H]4O)[C@@H]3[C@@]3(CO)O[C@@H]23)ccc1O`, the activity change, negative = inhibition was -1.53% [at 29.8 µM].
On to `CN1CCC[C@@H]1Cc1c[nH]c2ccc(Nc3ncccc3[N+](=O)[O-])cc12`, for which the activity change, negative = inhibition came out at 2.94%.
As for `N#C/C(=C/c1ccc(O)c(O)c1)C(N)=S`, the activity change, negative = inhibition is -6.16%.

In a further test the target is Nicotinamide N-methyltransferase (Homo sapiens) (UniProt P40261). Described as above. Particulars: MTase-Glo luminescence, SAH detection, recombinant enzyme; measured here: NNMT max response; stronger effect = lower value.
Chain of Nicotinamide N-methyltransferase (Homo sapiens) (P40261 whole entry, looked up): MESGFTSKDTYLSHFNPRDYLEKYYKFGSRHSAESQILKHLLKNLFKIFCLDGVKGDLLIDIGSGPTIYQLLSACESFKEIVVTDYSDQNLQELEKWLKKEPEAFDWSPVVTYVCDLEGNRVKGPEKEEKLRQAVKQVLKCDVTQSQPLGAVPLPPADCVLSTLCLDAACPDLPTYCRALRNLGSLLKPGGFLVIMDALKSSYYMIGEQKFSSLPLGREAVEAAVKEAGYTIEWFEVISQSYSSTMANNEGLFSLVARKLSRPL
Turning to `COc1cc(C(=O)O[C@H]2[C@@H]3C=CO[C@@H](O[C@@H]4O[C@H](CO)[C@@H](O)[C@H](O)[C@H]4O)[C@@H]3[C@@]3(CO)O[C@@H]23)ccc1O`, the activity was -4.95%.
The same measure, in the same setting: the figure for `CN1CCC[C@@H]1Cc1c[nH]c2ccc(Nc3ncccc3[N+](=O)[O-])cc12` is -4.11%.
On to `N#C/C(=C/c1ccc(O)c(O)c1)C(N)=S`, for which the activity is -5.97%.

A further test has as its target Phenylethanolamine N-methyltransferase (Homo sapiens) (UniProt P11086). Described as above. Particulars: MTase-Glo luminescence, SAH detection, recombinant enzyme; measured here: PNMT max response; stronger effect = lower value.
As to `COc1cc(C(=O)O[C@H]2[C@@H]3C=CO[C@@H](O[C@@H]4O[C@H](CO)[C@@H](O)[C@H](O)[C@H]4O)[C@@H]3[C@@]3(CO)O[C@@H]23)ccc1O`, the activity is -3.91%.
Still for that read-out and setting: the figure for `CN1CCC[C@@H]1Cc1c[nH]c2ccc(Nc3ncccc3[N+](=O)[O-])cc12` is 3.35%; for `N#C/C(=C/c1ccc(O)c(O)c1)C(N)=S` it is 1.47%.

System in the next test: not listed separately
The experiment in a line: NCATS anti-infectives library activity on HEK293 viability as a counter-qHTS vs the C. elegans viability qHTS (AID 1745854).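 Note: HEK293 cells exposed to compounds for 24 hr before the viability read.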 The following applies: HEK293 viability counter-screen; series mostly up to 41.8 µM. The method in brief:
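HEK293 cells (1,500/well) exposed 24 hr at 37C to 1:5 titrations, up to 41.7 uM final; counter-screen to a C. elegans viability qHTS. Viability by CellTiter-Glo luminescence after 10 min at room temperature; digitonin as control.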
With `COc1cc(C(=O)O[C@H]2[C@@H]3C=CO[C@@H](O[C@@H]4O[C@H](CO)[C@@H](O)[C@H](O)[C@H]4O)[C@@H]3[C@@]3(CO)O[C@@H]23)ccc1O`, the outcome is “inactive”.
Still for that read-out and setting: the entry for `C1=C2CCCN[C@H]2[C@@H]2C[C@H]1[C@H]1CCCCN1C2` is “inactive”.
Still for that read-out and setting: the entry for `O=C(O)c1ccnc2cc(C(OCCN3CCCCC3)c3ccccc3Cl)[nH]c12` (stereo not drawn) is “inactive”; for `CN1CCCC1CCOC(c1cc2nccc(C(=O)O)c2[nH]1)c1ccccc1Cl` (stereo not drawn) it is “inactive”.
Still for that read-out and setting: the entry for `Cc1cc(C(=O)CN2CCCC2)c(C)n1-c1ccc(F)cc1` is “inactive”.

A further test concerns the target Metallo-beta-lactamase type 2 (Klebsiella pneumoniae) (UniProt C7C422). The experiment in a line: qHTS to identify inhibitors of the New Delhi Metallo-beta-lactamase (NDM): assay validation screen against the NCATS LOPAC Collection (AID 1794843).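 Note: nitrocefin turnover by NDM-1 measured as 485 nm absorbance at plateau.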 Particulars: NDM-1 enzyme, nitrocefin hydrolysis, absorbance 485 nm; series mostly up to 38.4 µM. The method, boiled down:
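NDM-1 at 2 nM final in 50 mM HEPES pH 7.0, 1 uM ZnSO4, 0.01% Tween20, preincubated with LOPAC compounds pinned in DMSO; 50 uM nitrocefin (stock) added. Hydrolysis read as absorbance at 485 nm in the plateau phase.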
On to `CN1CCC[C@@H]1Cc1c[nH]c2ccc(Nc3ncccc3[N+](=O)[O-])cc12`, for which the Potency entry was “inactive”.
In the case of `N#C/C(=C/c1ccc(O)c(O)c1)C(N)=S`, the Potency entry is “inactive”.
On the same count and under the same terms, the entry for `CC(=O)c1c(O)c(C)c(O)c(Cc2c(O)c3c(c(C(=O)/C=C/c4ccccc4)c2O)OC(C)(C)C=C3)c1O` is “inactive”.

A further test has as its target Glutathione peroxidase 1 (Homo sapiens) (UniProt P07203). The experiment in a line: Primary qHTS Assay for Inhibitors of Recombinant Selenoprotein Glutathione Peroxidase 1 (GPX1) (AID 1845191). Note: nearly all actives have a fitted effect of over 65% in size. Note: potency is the fitted concentration of half-maximal effect. The following applies: recombinant GPX1, GR-coupled NADPH fluorescence, 15 min; series mostly up to 48.8 µM. The method, boiled down:
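10 nM GPX1 + cpd, 30 min RT; start w/ 1 mM GSH, 0.5 mM cumene hydroperoxide, 0.5 mM NADPH, 100 nM GR, 0.01% BSA; buffer 50 mM Tris-HCl pH 7.5, 2 mM EDTA, 150 mM NaCl; Fl 340/450, 0 & 15 min.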
In the case of `Cn1ncnc1COc1nn2c(-c3c(F)cccc3F)nnc2cc1C1CCC1`, the Potency entry was “inactive”.
For `COC(=O)C1(C)CCC(=O)C2(C)c3c(O)cc(C(C)C)cc3C(O)C(OC(C)=O)C12` (stereo not drawn), the Potency entry was “inactive”.
As for `CCc1[nH]c2ccc(OC)cc2c1CCN(C)C`, the Potency result is “inactive”.
Same read-out and setting: the entry for `CN1C(=O)c2ccccc2NC(=O)[C@]12O[C@@H]2c1ccccc1` is “inactive”.
Turning to `COC1CC(OC2CCC3(C)C(=CCC4C3CCC3(C)C(C(C)OC5OC(COC6OC(CO)C(O)C(O)C6O)C(O)C(O)C5O)CCC43O)C2)OC(C)C1OC1OC(C)C(O)C(OC)C1O` (stereo not drawn), the Potency entry was “inactive”.
Consider `CCN1C[C@]2(COC)[C@H](O)C[C@H](OC)[C@]34[C@@H]5C[C@]6(O)[C@H](OC(=O)c7ccccc7)[C@@H]5[C@@](O)([C@H]([C@H](OC)[C@H]23)[C@@H]14)[C@@H](O)[C@@H]6OC`, for which the Potency entry was “inactive”.
On the same count and under the same terms, the entry for `COc1cc(C(=O)O[C@H]2[C@@H]3C=CO[C@@H](O[C@@H]4O[C@H](CO)[C@@H](O)[C@H](O)[C@H]4O)[C@@H]3[C@@]3(CO)O[C@@H]23)ccc1O` is “inactive”; for `CC(=O)OC1CC(O)C(C)(C)C2CC(OC(C)=O)C3(C)C(CCC4(C)C(c5ccoc5)C(=O)C5OC543)C12C` (stereo not drawn) it is “inactive”.
As to `C=C[C@H]1[C@H](O[C@@H]2O[C@H](CO)[C@@H](O)[C@H](O)[C@H]2O)OC=C2C(=O)OCC[C@H]21`, the Potency result is “inactive”.
Same read-out and setting: the entry for `COc1cc2c(cc1OC)[C@@]13CCN4CC5=CCO[C@H]6CC(=O)N2[C@H]1[C@H]6[C@H]5C[C@H]43` is “inactive”.
For `CCN1CC2(COC)C3[C@@H](OC)C4C1C3(C1C[C@]3(O)[C@H](OC(=O)c5ccccc5)C1[C@]4(OC(C)=O)[C@@H](O)[C@@H]3OC)[C@H](OC)C[C@H]2O` (stereo partly drawn), the Potency entry is “inactive”.
Still for that read-out and setting: the entry for `CCN1C[C@]2(OC(=O)c3ccccc3NC(C)=O)CC[C@H](OC)[C@@]34[C@@H]2C[C@@H]([C@@H]13)[C@@]1(O)C[C@H](OC)[C@H]2C[C@@H]4[C@]1(O)[C@H]2OC` is “inactive”; for `O=C(N1CCOCC1)N1CCN(c2ccc(Cl)cc2)CC1` it is “inactive”.
Turning to `C1=C2CCCN[C@H]2[C@@H]2C[C@H]1[C@H]1CCCCN1C2`, the Potency entry was “inactive”.
As to `C=C1[C@@H]2CC[C@@]3(C)[C@H](c4ccoc4)OC(=O)C[C@]13O[C@H]1CC(=O)C(C)(C)[C@H](C(OC(C)=O)C(=O)OC)[C@]12C` (stereo partly drawn), the Potency entry was “inactive”.
The same measure, in the same setting: the entry for `CCOc1ccccc1-n1c(C(C)N2CCN(C(=O)COc3ccc(Cl)cc3)CC2)nc2ccccc2c1=O` (stereo not drawn) is “inactive”; for `CN1C(=O)c2ccccc2NC(=O)C1Cc1ccccc1` (stereo not drawn) it is “inactive”; for `N#C[C@@H](O[C@@H]1O[C@H](CO[C@@H]2O[C@H](CO)[C@@H](O)[C@H](O)[C@H]2O)[C@@H](O)[C@H](O)[C@H]1O)c1ccccc1` it is “inactive”.
The same measure, in the same setting: the entry for `COC1=CC(=O)O[C@@H](/C=C/c2ccccc2)C1` is “inactive”; for `O=C(O)c1ccnc2cc(C(OCCN3CCCCC3)c3ccccc3Cl)[nH]c12` (stereo not drawn) it is “inactive”.
As for `C=CC(C)(O)CC/C=C(\C)C(=O)O[C@H]1[C@H](O)[C@@H](CO)O[C@@H](OC(=O)[C@]23CCC(C)(C)CC2C2=CCC4[C@@]5(C)CC[C@H](O[C@@H]6O[C@H](CO[C@@H]7OC[C@H](O)[C@H](O)[C@H]7O[C@@H]7OC[C@@H](O)[C@H](O)[C@H]7O)[C@@H](O)[C@H](O)[C@H]6O)C(C)(C)C5CC[C@@]4(C)[C@]2(C)CC3)[C@@H]1OC1OC(C)C(O[C@@H]2OC[C@@H](O)[C@H](O[C@@H]3OC[C@@H](O)[C@H](O)[C@H]3O)[C@H]2O)C(O)C1O` (stereo partly drawn), the outcome was “inactive [at 9.52 µM]”.
`CN1C(=O)N(c2ccc(C#N)c(C(F)(F)F)c2)C(=O)[C@]1(CO)c1ccccc1`: the Potency entry is “inactive”.
On the same count and under the same terms, the entry for `CC(C)=C1CC[C@]23CO[C@H](C2)[C@@](O)(C(=O)O)CCC13` (stereo partly drawn) is “inactive”.
On the same count and under the same terms, the entry for `CN1CCC[C@@H]1Cc1c[nH]c2ccc(Nc3ncccc3[N+](=O)[O-])cc12` is “inactive”; for `CO[C@@H]1[C@H](O)[C@@H](O[C@@H]2C[C@H]3CC[C@@H]4C(CC[C@]5(C)[C@@H](C6=CC(=O)OC6)CC[C@]45O)[C@@]3(C)[C@H](O)C2)O[C@H](C)[C@@H]1O[C@@H]1O[C@H](CO)[C@@H](O)[C@H](O)[C@H]1O` (stereo partly drawn) it is “inactive”; for `N#C/C(=C/c1ccc(O)c(O)c1)C(N)=S` it is 14.3 µM (active).
On the same count and under the same terms, the entry for `COC1C(O)C(OC2CCC3(C=O)C(CCC4C3CCC3(C)C(C5=CC(=O)OC5)CCC43O)C2)OC(C)C1OC1OC(CO)C(O)C(O)C1O` (stereo not drawn) is “inactive”; for `COC1CC(OC2CCC3(C)C(CCC4C3CCC3(C)C(C5=CC(=O)OC5)C(OC(C)=O)CC43O)C2)OC(C)C1OC1OC(CO)C(O)C(O)C1O` (stereo not drawn) it is “inactive”; for `C=CC(C)(C)c1[nH]c2cccc3c2c1C[C@@H]1[C@@H]3[C@@H](OC(C)=O)[C@H](C)CN1C` it is “inactive”.
In the case of `COC(=O)C12C(=O)C(C)(O)C(=O)C1(C)C(C)=CC1C34CCC(OC3=O)C(C)(CO)C4CCC12C` (stereo not drawn), the Potency entry was “inactive”.
Same read-out and setting: the entry for `C[C@@]12C[C@@H](c3ccoc3)OC(=O)C1CC[C@]1(C)[C@H]2[C@H]2C=C[C@]1(O)C(=O)O2` (stereo partly drawn) is “inactive”.
Same read-out and setting: the entry for `COc1ccc2c(c1)/C(=C/c1cnc[nH]1)C(=O)N2` is “inactive”; for `C/C=C(\C)C(=O)OC1CC2C(C)(C)OC(=O)CC(OC(C)=O)C2(C)C2CC(OC(=O)C(C)C)C3(C)C(c4ccoc4)CC4OC43C12C` (stereo not drawn) it is “inactive”; for `CC(C)C1(OO)C=C2C(=O)CC3C(C)(C(=O)O)CCCC3(C)C2CC1` (stereo not drawn) it is “inactive”.
Still for that read-out and setting: the entry for `CN1CCCC1CCOC(c1cc2nccc(C(=O)O)c2[nH]1)c1ccccc1Cl` (stereo not drawn) is “inactive”; for `CC(=O)c1c(O)c(C)c(O)c(Cc2c(O)c3c(c(C(=O)/C=C/c4ccccc4)c2O)OC(C)(C)C=C3)c1O` it is “inactive”.
As to `Cc1cc(C(=O)CN2CCCC2)c(C)n1-c1ccc(F)cc1`, the Potency result is “inactive”.
On the same count and under the same terms, the entry for `COc1cc(CCNCc2ccccc2O)c(OC)cc1C#N` is “inactive”.
